Laboratory results published in PMC7862700, “An all-to-all approach to the identification of sequence-specific readers for epigenetic DNA modifications on cytosine”.

Key:
Experiment in all cases: DAPPL (digital affinity profiling via proximity ligation, sequencing); 10 mM Tris-HCl pH 7.5, 50 mM NaCl, 1 mM DTT, 4% glycerol, room temperature, 30 min; GST-TFs on glutathione beads, 16-mer random dsDNA library, 0.1% formaldehyde crosslink after washing; high values mean tight binding
Conditions in all cases: protein: recombinant; tags: N-terminal GST; dsDNA, one strand shown
FLI1 = molecular target: T1, FLI1 (Homo sapiens, UniProt Q01543 1-452)
T1 sequence: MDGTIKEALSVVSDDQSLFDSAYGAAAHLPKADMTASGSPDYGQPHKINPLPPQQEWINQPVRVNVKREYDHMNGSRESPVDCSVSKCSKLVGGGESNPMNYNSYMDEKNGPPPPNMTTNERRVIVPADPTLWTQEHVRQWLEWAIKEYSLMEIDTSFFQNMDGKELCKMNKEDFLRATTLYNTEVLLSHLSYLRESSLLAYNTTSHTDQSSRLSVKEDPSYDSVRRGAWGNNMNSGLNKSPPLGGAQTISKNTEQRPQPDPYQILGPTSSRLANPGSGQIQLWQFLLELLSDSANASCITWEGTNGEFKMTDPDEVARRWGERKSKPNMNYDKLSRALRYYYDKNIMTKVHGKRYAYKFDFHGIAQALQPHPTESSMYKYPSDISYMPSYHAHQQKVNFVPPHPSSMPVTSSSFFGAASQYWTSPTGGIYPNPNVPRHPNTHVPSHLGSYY
In short: (§1)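 Beads coated with glutathione captured GST-fused human transcription factors that had been expressed in yeast, and the factors were then given DNA barcodes and pooled with a tag-only sample. The pools were incubated with 200 nmole of a random double-stranded 16-mer DNA library in Tris/NaCl/DTT/glycerol buffer for 30 min at room temperature, washed, crosslinked with 0.1% formaldehyde and proximity-ligated with BsaI/T4 ligase at 37 °C for 1 h. PCR amplification and Illumina NextSeq500 sequencing came last. Binding signal is each hexamer's read frequency for a factor divided by its frequency for the tag-only sample.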

ELK1 = molecular target: T2, ELK1 (Homo sapiens, UniProt P19419 1-428)
T2 sequence: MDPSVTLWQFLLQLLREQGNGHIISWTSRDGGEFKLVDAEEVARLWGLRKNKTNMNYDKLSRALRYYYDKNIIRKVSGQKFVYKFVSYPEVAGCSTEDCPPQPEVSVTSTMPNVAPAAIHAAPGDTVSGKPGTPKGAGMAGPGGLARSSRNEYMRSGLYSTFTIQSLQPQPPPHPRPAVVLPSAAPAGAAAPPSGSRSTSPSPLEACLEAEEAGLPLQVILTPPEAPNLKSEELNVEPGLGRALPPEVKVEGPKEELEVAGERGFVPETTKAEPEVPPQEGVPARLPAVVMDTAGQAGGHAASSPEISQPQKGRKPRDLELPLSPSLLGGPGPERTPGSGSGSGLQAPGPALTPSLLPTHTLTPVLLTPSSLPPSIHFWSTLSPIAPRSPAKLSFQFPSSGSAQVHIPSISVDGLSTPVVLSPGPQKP
In short: as §1

GABPA = molecular target: T3, GABPA (Homo sapiens, UniProt Q06546 1-454)
T3 sequence: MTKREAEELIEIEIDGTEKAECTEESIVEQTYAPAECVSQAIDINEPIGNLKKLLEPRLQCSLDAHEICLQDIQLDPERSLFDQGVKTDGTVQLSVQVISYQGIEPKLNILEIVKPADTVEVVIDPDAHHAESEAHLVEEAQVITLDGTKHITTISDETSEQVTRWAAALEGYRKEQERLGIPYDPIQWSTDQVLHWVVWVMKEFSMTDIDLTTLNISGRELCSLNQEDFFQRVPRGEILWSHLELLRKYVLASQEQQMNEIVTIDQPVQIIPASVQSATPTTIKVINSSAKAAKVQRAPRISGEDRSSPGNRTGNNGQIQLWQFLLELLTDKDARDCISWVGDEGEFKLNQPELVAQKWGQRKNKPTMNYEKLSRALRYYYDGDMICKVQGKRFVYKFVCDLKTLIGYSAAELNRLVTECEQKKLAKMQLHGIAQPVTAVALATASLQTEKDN
In short: as §1

ERG = molecular target: T4, ERG (Homo sapiens, UniProt P11308 1-479)
T4 sequence: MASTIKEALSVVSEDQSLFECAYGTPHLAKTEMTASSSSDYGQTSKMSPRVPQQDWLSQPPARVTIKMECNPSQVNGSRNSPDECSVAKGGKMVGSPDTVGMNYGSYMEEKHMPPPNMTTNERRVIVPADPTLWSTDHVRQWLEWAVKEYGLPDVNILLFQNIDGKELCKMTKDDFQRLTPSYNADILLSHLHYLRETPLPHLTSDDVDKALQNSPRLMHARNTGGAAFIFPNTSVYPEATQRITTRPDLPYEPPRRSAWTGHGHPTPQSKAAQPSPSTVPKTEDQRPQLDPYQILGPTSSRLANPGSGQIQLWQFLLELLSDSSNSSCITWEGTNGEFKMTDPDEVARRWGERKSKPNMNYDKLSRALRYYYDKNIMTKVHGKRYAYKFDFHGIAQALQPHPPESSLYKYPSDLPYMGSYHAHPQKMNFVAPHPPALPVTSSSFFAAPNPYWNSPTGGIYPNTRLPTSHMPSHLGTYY
In short: as §1

ELF1 = ELF1 (Homo sapiens, UniProt P32519 1-619)
Chain of ELF1 (P32519 whole entry): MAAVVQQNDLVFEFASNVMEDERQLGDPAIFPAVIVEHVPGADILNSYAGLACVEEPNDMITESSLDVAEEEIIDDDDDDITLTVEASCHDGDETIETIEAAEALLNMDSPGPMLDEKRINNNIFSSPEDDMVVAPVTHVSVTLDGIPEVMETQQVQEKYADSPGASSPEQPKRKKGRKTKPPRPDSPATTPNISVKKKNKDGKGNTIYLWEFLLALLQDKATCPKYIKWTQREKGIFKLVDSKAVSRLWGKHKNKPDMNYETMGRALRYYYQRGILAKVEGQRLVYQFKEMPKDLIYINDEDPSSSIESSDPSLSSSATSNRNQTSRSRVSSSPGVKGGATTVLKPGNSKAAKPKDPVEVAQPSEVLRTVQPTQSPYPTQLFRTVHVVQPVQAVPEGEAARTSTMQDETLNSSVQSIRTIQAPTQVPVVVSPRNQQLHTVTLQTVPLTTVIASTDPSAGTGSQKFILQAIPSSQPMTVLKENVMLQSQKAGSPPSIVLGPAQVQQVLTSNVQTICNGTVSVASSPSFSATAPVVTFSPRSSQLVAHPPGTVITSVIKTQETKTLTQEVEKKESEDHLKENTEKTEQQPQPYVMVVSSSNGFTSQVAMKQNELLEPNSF
In short: as §1

EHF = molecular target: T5, EHF (Homo sapiens, UniProt Q9NZC4 1-300)
T5 sequence: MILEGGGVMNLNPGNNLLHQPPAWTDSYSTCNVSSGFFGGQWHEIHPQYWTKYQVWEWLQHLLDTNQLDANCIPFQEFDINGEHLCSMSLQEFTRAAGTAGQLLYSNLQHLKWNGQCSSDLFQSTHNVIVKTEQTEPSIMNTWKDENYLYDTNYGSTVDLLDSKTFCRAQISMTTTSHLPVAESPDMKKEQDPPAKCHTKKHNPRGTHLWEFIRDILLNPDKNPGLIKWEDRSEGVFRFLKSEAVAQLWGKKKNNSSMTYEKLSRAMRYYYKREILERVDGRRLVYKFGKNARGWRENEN
In short: as §1

SPI1 [1] = molecular target: SPI1 (Homo sapiens, UniProt P17947 1-270)
In short: as §1

SPIB = SPIB (Homo sapiens, UniProt Q01892 1-262)
Chain of SPIB (Q01892 whole entry): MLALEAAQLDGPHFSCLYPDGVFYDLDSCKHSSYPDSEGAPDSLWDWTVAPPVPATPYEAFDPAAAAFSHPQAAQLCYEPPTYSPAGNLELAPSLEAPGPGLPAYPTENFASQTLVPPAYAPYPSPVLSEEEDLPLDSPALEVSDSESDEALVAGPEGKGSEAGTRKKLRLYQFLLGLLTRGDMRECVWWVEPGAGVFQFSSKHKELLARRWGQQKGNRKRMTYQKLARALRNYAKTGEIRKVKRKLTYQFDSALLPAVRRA
In short: as §1

ELK3 = molecular target: T6, ELK3 (Homo sapiens, UniProt P41970 1-407)
T6 sequence: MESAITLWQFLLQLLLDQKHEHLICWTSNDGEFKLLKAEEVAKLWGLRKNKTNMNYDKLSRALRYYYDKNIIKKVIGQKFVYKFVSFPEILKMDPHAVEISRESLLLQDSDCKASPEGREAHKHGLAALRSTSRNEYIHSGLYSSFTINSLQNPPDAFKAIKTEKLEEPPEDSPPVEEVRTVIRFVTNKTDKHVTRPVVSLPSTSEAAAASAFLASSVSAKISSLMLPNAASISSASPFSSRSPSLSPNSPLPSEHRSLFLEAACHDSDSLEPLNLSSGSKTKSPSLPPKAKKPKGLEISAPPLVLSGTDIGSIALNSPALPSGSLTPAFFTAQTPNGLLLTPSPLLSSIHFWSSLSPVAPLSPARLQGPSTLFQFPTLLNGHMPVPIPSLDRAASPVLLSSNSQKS
In short: as §1

SPI1 [2] = molecular target: SPI1 (Homo sapiens, UniProt P17947 1-270); remark: listed apart in the source
In short: as §1

Row | Sequence | binding signal (FLI1) | binding signal (ELK1) | binding signal (GABPA) | binding signal (ERG) | binding signal (ELF1) | binding signal (EHF) | binding signal (SPI1 [1]) | binding signal (SPIB) | binding signal (ELK3) | binding signal (SPI1 [2])
1 | CTTCTC | 1.38 fold enrichment (6-mer frequency, TF over GST control) | 1.39 fold enrichment (6-mer frequency, TF over GST control) | 1.39 fold enrichment (6-mer frequency, TF over GST control) | 1.3 fold enrichment (6-mer frequency, TF over GST control) | 1.41 fold enrichment (6-mer frequency, TF over GST control) | 1.37 fold enrichment (6-mer frequency, TF over GST control) | 1.4 fold enrichment (6-mer frequency, TF over GST control) | 1.34 fold enrichment (6-mer frequency, TF over GST control) | 1.39 fold enrichment (6-mer frequency, TF over GST control) | 
2 | CTTCCT | 3.11 fold enrichment (6-mer frequency, TF over GST control) | 2.94 fold enrichment (6-mer frequency, TF over GST control) | 2.95 fold enrichment (6-mer frequency, TF over GST control) | 3.65 fold enrichment (6-mer frequency, TF over GST control) | 3.01 fold enrichment (6-mer frequency, TF over GST control) | 3.28 fold enrichment (6-mer frequency, TF over GST control) |  | 3.4 fold enrichment (6-mer frequency, TF over GST control) | 3.04 fold enrichment (6-mer frequency, TF over GST control) | 5.09 fold enrichment (6-mer frequency, TF over GST control)
3 | CTGTTA | 1.22 fold enrichment (6-mer frequency, TF over GST control) | 1.24 fold enrichment (6-mer frequency, TF over GST control) | 1.32 fold enrichment (6-mer frequency, TF over GST control) | 1.28 fold enrichment (6-mer frequency, TF over GST control) | 1.24 fold enrichment (6-mer frequency, TF over GST control) | 1.26 fold enrichment (6-mer frequency, TF over GST control) | 1.27 fold enrichment (6-mer frequency, TF over GST control) | 1.27 fold enrichment (6-mer frequency, TF over GST control) | 1.32 fold enrichment (6-mer frequency, TF over GST control) | 
4 | CTCATG | 1.29 fold enrichment (6-mer frequency, TF over GST control) | 1.29 fold enrichment (6-mer frequency, TF over GST control) | 1.26 fold enrichment (6-mer frequency, TF over GST control) | 1.21 fold enrichment (6-mer frequency, TF over GST control) | 1.32 fold enrichment (6-mer frequency, TF over GST control) | 1.23 fold enrichment (6-mer frequency, TF over GST control) | 1.27 fold enrichment (6-mer frequency, TF over GST control) | 1.11 fold enrichment (6-mer frequency, TF over GST control) | 1.26 fold enrichment (6-mer frequency, TF over GST control) | 
5 | TTCCGC | 3.03 fold enrichment (6-mer frequency, TF over GST control) | 3.07 fold enrichment (6-mer frequency, TF over GST control) | 2.79 fold enrichment (6-mer frequency, TF over GST control) | 3.22 fold enrichment (6-mer frequency, TF over GST control) | 2.85 fold enrichment (6-mer frequency, TF over GST control) | 3.08 fold enrichment (6-mer frequency, TF over GST control) |  | 3.15 fold enrichment (6-mer frequency, TF over GST control) | 3.03 fold enrichment (6-mer frequency, TF over GST control) | 4.75 fold enrichment (6-mer frequency, TF over GST control)
6 | AGAATT | 1.21 fold enrichment (6-mer frequency, TF over GST control) | 1.15 fold enrichment (6-mer frequency, TF over GST control) | 1.11 fold enrichment (6-mer frequency, TF over GST control) | 1.17 fold enrichment (6-mer frequency, TF over GST control) | 1.15 fold enrichment (6-mer frequency, TF over GST control) | 1.18 fold enrichment (6-mer frequency, TF over GST control) | 1.22 fold enrichment (6-mer frequency, TF over GST control) | 1.16 fold enrichment (6-mer frequency, TF over GST control) | 1.28 fold enrichment (6-mer frequency, TF over GST control) | 
7 | TTCCGG | 5.8 fold enrichment (6-mer frequency, TF over GST control) | 5.94 fold enrichment (6-mer frequency, TF over GST control) | 5.16 fold enrichment (6-mer frequency, TF over GST control) | 7.1 fold enrichment (6-mer frequency, TF over GST control) | 5.41 fold enrichment (6-mer frequency, TF over GST control) | 5.96 fold enrichment (6-mer frequency, TF over GST control) |  | 5.9 fold enrichment (6-mer frequency, TF over GST control) | 6.93 fold enrichment (6-mer frequency, TF over GST control) | 5.73 fold enrichment (6-mer frequency, TF over GST control)
